PubChem BioAssay (NCI)
Compounds without any hit were thinned out: in the full panel of roughly 79,000, 15% have a hit. Activity calls are given as the source filed them. No stated cut-off is given here; in the data, active means growth inhibition above about 70%; inactive means the rest.

Tests used:
[1] = NCI Yeast Anticancer Drug Screen. Data for the rad52 strain (AID 147);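 further: 0% = growth of vehicle-treated control cultures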; details: S. cerevisiae rad52 mutant growth inhibition, hits give high values
Summary of the method: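 DNA repair-defective yeast; compound exposure; growth scored against vehicle controls.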

[2] = NCI Yeast Anticancer Drug Screen. Data for the wt1 strain (AID 149);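 further: 0% = growth of vehicle-treated wt1 cultures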; details: S. cerevisiae wt1 strain (SPY 50644) growth inhibition, hits give high values
Summary of the method: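 Yeast wt1 strain exposed to compounds; growth inhibition measured relative to vehicle-treated controls.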

[3] = NCI Yeast Anticancer Drug Screen. Data for the rad50EPP+ strain (AID 151);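 further: 0% = growth of vehicle-treated control cultures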; details: S. cerevisiae rad50 mutant strain, hits give high values
Summary of the method: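 rad50EPP+ yeast treated with test compounds. Readout: growth vs vehicle control.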

[4] = NCI Yeast Anticancer Drug Screen. Data for the mgt1 strain (AID 153); details: S. cerevisiae mgt1 mutant growth inhibition, hits give high values
Summary of the method: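 Growth inhibition relative to vehicle controls was scored for the mgt1 yeast strain after compound exposure.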

[5] = NCI Yeast Anticancer Drug Screen. Data for the rad50 strain (AID 155);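 further: 0% = growth of vehicle-only cultures of the same strain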; details: S. cerevisiae rad50 strain growth inhibition, hits give high values
Summary of the method: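 Yeast carrying a defined DNA repair defect were exposed to test compounds, and growth was compared with vehicle-treated controls to give percent inhibition.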

[6] = NCI Yeast Anticancer Drug Screen. Data for the mec2-1 strain (AID 157); details: S. cerevisiae mec2-1 strain, hits give high values
Summary of the method: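 Growth inhibition is read against vehicle-treated controls after compound exposure of the mec2-1 yeast strain, which is defective in DNA damage repair or cell cycle control.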

[7] = NCI Yeast Anticancer Drug Screen. Data for the rad14 strain (AID 159);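 further: 0% = growth of vehicle-treated control cultures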; details: S. cerevisiae rad14 strain growth inhibition, hits give high values
Summary of the method: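 Yeast cells carrying a defined DNA-repair defect were exposed to compounds, and growth inhibition was calculated relative to vehicle-treated control cultures.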

[8] = NCI Yeast Anticancer Drug Screen. Data for the sgs1 mgt1 strain (AID 161);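 further: 0% = growth of cultures given vehicle only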; details: S. cerevisiae sgs1 mgt1 strain, hits give high values
Summary of the method: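 Percent growth inhibition was derived by comparing compound-exposed mutant yeast with vehicle-exposed cultures. The strain carries alterations in DNA damage repair.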

[9] = NCI Yeast Anticancer Drug Screen. Data for the CLN2oe strain (AID 163);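 further: 0% = growth of vehicle-only control cultures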; details: S. cerevisiae CLN2oe strain, hits give high values
Summary of the method: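 Compound-treated yeast; growth vs vehicle ctrl = % inhibition. Genetically altered strain (cell-cycle control).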

[10] = NCI Yeast Anticancer Drug Screen. Data for the cln2 rad14 strain (AID 165);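 further: 0% = growth equal to vehicle treated cultures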; details: S. cerevisiae cln2 rad14 strain, hits give high values
Summary of the method: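 Growth inhibition, relative to vehicle-treated controls, is the read-out. The test organism is a yeast strain with defined genetic alterations, cln2 rad14.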

[11] = NCI Yeast Anticancer Drug Screen. Data for the bub3 strain (AID 167); details: S. cerevisiae bub3 mutant strain, hits give high values
Summary of the method: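 Compounds were applied to a genetically altered yeast strain carrying a cell-cycle control defect. Growth inhibition was scored against vehicle-treated controls.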

[12] = NCI Yeast Anticancer Drug Screen. Data for the wt2 strain (AID 169);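 further: 0% = growth of vehicle-treated yeast cultures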; details: S. cerevisiae wt2 strain growth inhibition, hits give high values
Summary of the method: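 Compound exposure of yeast; growth compared with vehicle controls; inhibition reported.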

[13] = NCI Yeast Anticancer Drug Screen. Data for the mlh1 strain (AID 171);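 further: 0% = growth of vehicle-treated control cultures of the same strain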; details: S. cerevisiae mlh1 strain growth inhibition, hits give high values
Summary of the method: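 Compounds are applied to a genetically altered yeast strain, and its growth is compared with that of vehicle-treated cultures to give percent inhibition.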

[14] = NCI Yeast Anticancer Drug Screen. Data for the sgs1 strain (AID 173);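 further: 0% = growth of vehicle-only control cultures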; details: S. cerevisiae sgs1 mutant, hits give high values
Summary of the method: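 Compounds applied to genetically altered yeast; growth compared with vehicle-treated cultures to give % inhibition.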

[15] = NCI Yeast Anticancer Drug Screen. Data for the mlh1 rad18 strain (AID 175); details: S. cerevisiae mlh1 rad18 strain growth inhibition, hits give high values
Summary of the method: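 Cells of a genetically altered yeast strain, deficient in DNA damage repair, were treated with compound. Their growth was then compared with that of vehicle-treated cultures to give inhibition.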

[16] = NCI Yeast Anticancer Drug Screen. Data for the rad18 strain (AID 177); details: S. cerevisiae rad18 mutant growth inhibition, hits give high values
Summary of the method: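 Compounds are applied to a repair-deficient yeast strain, and growth is compared with that of vehicle-treated cultures to give percent inhibition.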

[17] = at 5.0 µM (retest, dose inferred, filed as 0.5)
[18] = at 50.0 µM (retest, dose inferred, filed as 5.0)

Measured: growth inhibition

CC(C)CN(CC(C)C)C(=O)c1ccc(Cl)c(Cl)c1
inactive: [1]; at 1.2 µM -4% | [1]; at 3.7 µM 0% | [1]; at 11.0 µM 6% | [2]; at 1.2 µM -3% | [2]; at 3.7 µM -3% | [2]; at 11.0 µM -3% | [2]; at 33.0 µM 63% | [3]; at 1.2 µM -2% | [3]; at 3.7 µM 0% | [3]; at 11.0 µM 2% | [3]; at 33.0 µM 6% | [3]; at 100.0 µM 3% | [4]; at 1.2 µM 2% | [4]; at 3.7 µM 2% | [4]; at 11.0 µM 1% | [4]; at 33.0 µM 21% | [5]; at 1.2 µM -2% | [5]; at 3.7 µM 4% | [5]; [17] -10% | [5]; at 11.0 µM 6% | [6]; at 1.2 µM -1% | [6]; at 3.7 µM 1% | [6]; [17] 6% | [6]; at 11.0 µM 0% | [7]; at 1.2 µM -2% | [7]; at 3.7 µM -1% | [7]; at 11.0 µM 9% | [7]; at 33.0 µM 31% | [8]; [17] -3% | [9]; at 1.2 µM 2% | [9]; at 3.7 µM 9% | [9]; at 11.0 µM 14% | [9]; at 33.0 µM 41% | [10]; [17] -29% | [10]; [18] 50% | [11]; at 1.2 µM 4% | [11]; at 3.7 µM 3% | [11]; [17] -18% | [11]; at 11.0 µM 8% | [11]; at 33.0 µM 25% | [11]; [18] 22% | [12]; at 1.2 µM -3% | [12]; at 3.7 µM -5% | [12]; at 11.0 µM -5% | [13]; at 1.2 µM 0% | [13]; at 3.7 µM 2% | [13]; at 11.0 µM 5% | [13]; at 33.0 µM 39% | [14]; at 1.2 µM 0% | [14]; at 3.7 µM 3% | [14]; at 11.0 µM 5% | [14]; at 33.0 µM 62% | [15]; [17] -17% | [16]; at 1.2 µM 0% | [16]; at 3.7 µM 4% | [16]; at 11.0 µM 5% | [16]; at 33.0 µM 66%
active: [1]; at 33.0 µM 82% | [1]; at 100.0 µM 98% | [2]; at 100.0 µM 98% | [4]; at 100.0 µM 98% | [5]; at 33.0 µM 85% | [5]; [18] 94% | [5]; at 50.0 µM 94.7% | [5]; at 100.0 µM 99% | [6]; at 33.0 µM 82% | [6]; [18] 76% | [6]; at 50.0 µM 98% | [6]; at 100.0 µM 99% | [7]; at 100.0 µM 99% | [8]; [18] 83% | [8]; at 50.0 µM 95.8% | [9]; at 100.0 µM 99% | [10]; at 50.0 µM 93.2% | [11]; at 50.0 µM 83% | [11]; at 100.0 µM 99% | [12]; at 33.0 µM 74% | [12]; at 100.0 µM 99% | [13]; at 100.0 µM 98% | [14]; at 100.0 µM 99% | [15]; [18] 96% | [15]; at 50.0 µM 97.5% | [16]; at 100.0 µM 99%
